Most compounds without a hit are left out; they make up all but 27% or so of the library.
CYP2C9 inh – blockers of cytochrome P450 2C9 activity – biochemical, luminescence, ADME assay, primary screen. P11712. CYP2C9 Supersomes, luciferin-H conversion. inhibition, % at 5 µM. actives 20% (n = 96,000);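 active means blocking of liver enzyme CYP2C9 beyond about 50% at 5 µM, limit read from the data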
CYP2C9 act – human CYP2C9 activators, primary screen, biochemical, luminescence; Cytochrome P450 2C9 (Homo sapiens), P11712; recombinant CYP2C9, luciferin-H conversion; hits give high values; factor 1 = untreated enzyme, 0 = blocked; activation factor at 5 µM; actives 1.4% (n = 96,000);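 active means activation factor of 2 or more for CYP2C9 at a 5 µM dose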;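 further: 0 = sulfaphenazole-blocked wells and 1 = vehicle-only wells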
Cav32 inh – Cav3.2 calcium influx blockers – cell-based, Fluo-4 calcium fluorescence, FDSS, MLSMR library, primary screen; B-score at 10 µM; Voltage-dependent T-type calcium channel subunit alpha-1H (Homo sapiens), O95180; AID 449739, 2010; actives 4% (n = 100,000); Cav3.2-expressing cells; hits give low values;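 active means single-dose well whose peak fluorescence ratio is a statistical outlier from its plate by either plate-standardised score or position-corrected B-score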
CYP2C19 inhib – blockers of cytochrome P450 2C19 activity – biochemical, luminescence, ADME assay, primary screen | P33261 | CYP2C19 Supersomes, luciferin-H EGE luminescence, 30 min | inhibition, % at 5 µM | actives 21% (n = 96,000);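 active means CYP2C19 inhibition above a set limit at 5 µM in the primary screen, cut at about 50% in these data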;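 further: plate controls were negative control wells for no effect and 2.5 mM tranylcypromine positive control for full effect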
CYP2C19 activ – human CYP2C19 activators, primary screen, biochemical, luminescence; Cytochrome P450 2C19 (Homo sapiens), P33261; recombinant CYP2C19, luciferin-H EGE luminescence; hits give high values; 0 = fully inhibited enzyme, 1 = untreated enzyme; activation factor at 5 µM; 96,000 tested, under 10 active;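 active means activation factor of at least 2 at 5 µM in the primary screen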;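 further: 0 = wells with 2.5 mM tranylcypromine and 1 = vehicle-only wells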
* = called active by the depositor; . = no result shown; ! = not confirmed by another sample.

SMILES	CYP2C9 inh	CYP2C9 act	Cav32 inh	CYP2C19 inhib	CYP2C19 activ
Cc1onc(-c2ccccc2)c1C(=O)N1CCN(C)CC1	-19	1.2	-0.032	-15	1.1
CCCCCOC(=O)C1[C@H]2C(=O)N(CCCOC)C[C@]23C=C[C@H]1O3 (stereo partly drawn)	0	1	-0.026	-3	1
CCc1cccc(NC(=O)CCSCCC(=O)Nc2cccc(CC)c2)c1	62*	0.4	-7.5*	23	0.8
Cn1c(-c2ccc(Br)cc2)cnc1NCc1cccnc1	23	0.8	0.92	37	0.6
COc1ccc(CNC(=O)CCCCCn2c(SCC#N)nc3cc4c(cc3c2=O)OCO4)cc1	94*	0.1	-0.19	48	0.5
COc1ccc(N(CC(=O)Nc2cc(OC)ccc2OC)S(C)(=O)=O)cc1	.	.	0.52	.	.
Cn1c(NC(=O)CCC2CCCCC2)cc(=O)n(C)c1=O	67*	0.3	.	74*	0.3
COC(=O)c1ccc(C(=O)OC)c(NC(=O)CCc2ccc(C)o2)c1	37	0.6	-2.7	51*	0.5
Cc1ccc(-c2noc(C3CCCN(C(=O)c4c(F)cccc4F)C3)n2)cc1 (stereo not drawn)	91*	0.1	-2	78*	0.2
Cn1c(CNC(=O)c2ccc(Cl)c(Cl)c2)nnc1SCC(=O)Nc1sc2c(c1C#N)CCCC2	21	0.8	-0.33	11	0.9
O=C(O)C1C2CCC(C2)C1C(=O)NCCCn1ccnc1 (stereo not drawn)	52*	0.5	0.71	79*	0.2
Cc1ccc(C(=O)Nc2cccc(C(=O)NCc3ccccc3)c2)o1	88*	0.1	0.052	52*	0.5
Cc1ccc2cc(CN(Cc3ccco3)C(=O)c3cccs3)c(=O)[nH]c2c1	31	0.7	-1.5	36	0.6
Cc1nc2ccccc2n1CC(O)Cn1c2ccccc2c2ccccc21 (stereo not drawn)	78*	0.2	-1.3	75*	0.2
O=C([C@@H]1CC=C[C@@H]2CCN(C3CCCCC3)C(=O)[C@@H]21)N1CCN(c2ccccc2)CC1	.	.	0.08	.	.
CC1(c2ccccc2)NC(=O)N(CCOc2ccccc2)C1=O (stereo not drawn)	-1	1	-0.24	65*	0.3
CCOC(=O)N1CCN(CCC(=O)Nc2cccc(Br)c2)CC1	58*!	0.4	0.64	65*!	0.3
O=[N+]([O-])c1ccccc1S(=O)(=O)NCCC1=CCCCC1	7	0.9	.	28	0.7
Cc1ccc(C(C)NC(=O)C2CCCO2)cc1C (stereo not drawn)	-11	1.1	-5.4*	46	0.5
CCn1c(=NC(=O)CSC(C)=O)sc2ccccc21	16	0.8	-7.3*	49	0.5
CC(C)N1C(=O)C2C(C(=O)NC3CCCCC3)C3C=CC2(O3)C1C(=O)NC1CCCCC1 (stereo not drawn)	-2	1	-0.15	-1	1
COc1ccc(S(C)(=O)=O)cc1S(C)(=O)=O	-16	1.2	.	-9	1.1
CN(C)c1ccc(-n2cc3c(=O)n(C)c(=O)n(C)c3c2)cc1	76*	0.2	1.4	46	0.5
CCCNS(=O)(=O)c1ccc(OCC(=O)NCCC2=CCCCC2)cc1	39	0.6	-0.37	34	0.7
Cc1ccc(NC(=O)CS(=O)CC(=O)NC(C)CCc2ccco2)cc1Cl (stereo not drawn)	16	0.8	-0.52	34	0.7
SMILES	CYP2C9 inh	CYP2C9 act	Cav32 inh	CYP2C19 inhib	CYP2C19 activ
CCOC(=O)c1c(NC(=O)c2ccccc2C)sc2c1CC(C)(C)OC2	77*	0.2	0.11	47	0.5
CCOCCCn1c(=NC(=O)c2cccnc2)c(C(=O)OCC)cc2c(=O)n3ccccc3nc21	16	0.8	4.2*	3	1
CC1CCN(c2cc(N)c(Cl)cc2[N+](=O)[O-])CC1	34	0.7	-3.2	26	0.7
CCOC(=O)C1C(=O)CC(C)(O)C(C(=O)OCC)C1/C=C/c1ccccc1 (stereo not drawn)	8	0.9	1	14	0.9
CCOC(=O)CSc1ncc(OC)c(Sc2ccc(OC)cc2)n1	84*	0.2	-6.6*	40	0.6
COc1ccc(C(=O)NCC(=O)OCC(=O)N2CC(C)CC(C)C2)cc1 (stereo not drawn)	66*	0.3	0.17	4	1
COc1ccc(C2CC(=O)C3=C(C2)Nc2ncnn2C3c2ccccc2)cc1 (stereo not drawn)	37	0.6	0.83	41	0.6
N#C/C(=C(/O)C(Cl)c1ccccc1)c1nc2ccccc2s1 (stereo not drawn)	77*	0.2	-5.3*	58*	0.4

High-throughput results (PubChem BioAssay)
